Test results published in PubChem BioAssay.
Where “and” joins values, the source holds several entries; their conditions need not be identical. Identical values can stand only once. Unmarked numbers belong to inactive results. Calls of active or inactive are those of the source.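 The calls were made as follows: active = inhibition at or above 50% relative to wild type and mutant plate controls; inactive = inhibition below 50%.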

Experiment: loss of swimming-algae plug formation – whole organism, Chlamydomonas reinhardtii, WT vs cilia-less mutant, absorbance, 96-well, primary screen (AID 463189);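 also: 0% = wild type cc124 cells in DMSO and 100% = ciliumless bld1 mutant cells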
Conditions: Chlamydomonas reinhardtii gravitaxis, OD600 absorbance, 2 days; at 10 µM; active compounds read high
With `C[n+]1cc2c3c(ccc2c2ccc4cc5c(cc4c21)OCO5)OCO3` the inhibition was 145% (active). Molecule `NC1CONC1=O` (centres undefined) has an inhibition of 8.19%. Work on `CC1(C)CCC(NC(=O)[C@@H](N)CCC(=O)O)CC1` yielded an inhibition of 2.89%. Work on `Nc1ccc(CCNc2ncnc3c2ncn3C2OC(CO)C(O)C2O)cc1` (centres undefined) yielded an inhibition of 3.12%. For `O=C(/C=C/c1ccc(O)c(O)c1)OCCc1ccccc1`, the inhibition was 1.6%. `N#Cc1c(-c2ccccc2)no[n+]1[O-]` showed an inhibition of -3.89%. With `CN1C2CCC1CC(OC(=O)c1c[nH]c3ccccc13)C2` (centres undefined) the inhibition was 11.2%. In the case of `NC(=NCc1ccccc1)NC(=O)c1nc(Cl)c(N)nc1N`, the inhibition is reported as -1.5%. `COc1cc2c(cc1C(F)(F)F)N(C(=O)Nc1cc(F)cc(-c3cccnc3)c1)CC2` showed an inhibition of 0.852%. `CNc1ncnc2c1ncn2[C@@H]1O[C@H](CO)[C@H](O)C1O` (some centres undefined) gave an inhibition of 7.79%. With `CCN1CCC[C@H]1CNC(=O)c1c(O)c(Cl)cc(Cl)c1OC` the inhibition was 0.286%. In the case of `CCOC(=O)c1cnc2c(cnn2CC)c1NN=C(C)C`, the inhibition is reported as 7.54%. Molecule `CC(N=C(NC#N)Nc1ccncc1)C(C)(C)C` (centres undefined) has an inhibition of -9.18%. For `CC(C)NCC(O)c1ccc(O)c(O)c1` (centres undefined), the inhibition was -5.24% and 12.5%. `Cn1ccnc1` gave an inhibition of 9.19%. `O=C(O)Cc1c[nH]c2ccc(O)cc12` gave an inhibition of -4.32%. For `NC1CCN(O)C1=O` (centres undefined), the inhibition was 2.51%. In the case of `NC(=O)C(=O)O`, the inhibition is reported as 0.681%. For `CN(C)C/C=C(/c1ccc(Br)cc1)c1cccnc1`, the inhibition was 108% (active).
